# Source: PubChem BioAssay AID1159580 (chemical genetic matrix, 2015)
# About 2,000 (36%) of roughly 5,500 compounds were called active. About 18% were inconclusive and are not listed. Some of the results follow. A number with no mark means an inactive call. No stated cut-off is given here; in the data, active means normalized growth mostly below about 0.91 (no sharp cut-off); inconclusive means no clear call, values can overlap the other calls; inactive means mostly above about 0.92.
# Experiment: chemical genetic growth profiling, strain panel (AID 1159580);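 further: tested at 20 µM; growth read once vehicle control cultures reached saturation at 30 °C; 1 = growth at the plate median or of vehicle wells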
# Settings: growth OD
# [1] = S. cerevisiae deletion strains, locus YAL013W, strain DEP1, stronger effect = lower value
# [2] = S. cerevisiae deletion strains, locus YBR229C, strain ROT2, stronger effect = lower value
# [3] = S. cerevisiae deletion strains, locus YCL061C, strain MRC1, stronger effect = lower value
# [4] = S. cerevisiae deletion strains, locus YDL101C, strain DUN1, stronger effect = lower value
# [5] = S. cerevisiae deletion strains, locus YDR150W, strain NUM1, stronger effect = lower value
# [6] = S. cerevisiae deletion strains, locus YEL061C, strain CIN8, stronger effect = lower value
# [7] = S. cerevisiae deletion strains, locus YGR078C, strain PAC10, stronger effect = lower value
# [8] = S. cerevisiae deletion strains, locus YHR030C, strain SLT2, stronger effect = lower value
# [9] = S. cerevisiae deletion strains, locus YHR087W, strain rtc3, stronger effect = lower value
# [10] = S. cerevisiae deletion strains, locus YJL187C, strain SWE1, stronger effect = lower value
# [11] = S. cerevisiae deletion strains, locus YJR043C, strain POL32, stronger effect = lower value
# [12] = S. cerevisiae deletion strains, locus YJR075W, strain HOC1, stronger effect = lower value
# [13] = S. cerevisiae deletion strains, locus YLR039C, strain RIC1, stronger effect = lower value
# [14] = S. cerevisiae deletion strains, locus YLR058C, strain SHM2 (second series), stronger effect = lower value
# [15] = S. cerevisiae deletion strains, locus YLR085C, strain ARP6, stronger effect = lower value
# [16] = S. cerevisiae deletion strains, locus YLR262C, strain YPT6, stronger effect = lower value
# [17] = S. cerevisiae deletion strains, locus YML094W, strain GIM5, stronger effect = lower value
# [18] = S. cerevisiae deletion strains, locus YMR219W, strain ESC1, stronger effect = lower value
# [19] = S. cerevisiae deletion strains, locus YMR263W, strain SAP30, stronger effect = lower value
# [20] = S. cerevisiae deletion strains, locus YNL153C, strain GIM3, stronger effect = lower value
# [21] = S. cerevisiae deletion strains, locus YNL298W, strain CLA4 (second series), stronger effect = lower value
# [22] = S. cerevisiae deletion strains, locus YNL322C, strain KRE1, stronger effect = lower value
# [23] = S. cerevisiae deletion strains, locus YNR030W, strain Alg12, stronger effect = lower value
# [24] = S. cerevisiae deletion strains, locus YOL006C, strain TOP1, stronger effect = lower value
# [25] = S. cerevisiae deletion strains, locus YPL055C, strain LGE1, stronger effect = lower value
# [26] = S. cerevisiae deletion strains, locus YPL241C, strain CIN2, stronger effect = lower value
# [27] = S. cerevisiae deletion strains, locus YPR135W, strain CTF4, stronger effect = lower value
smiles,measurement,setting,value
NC(=S)CS(=O)(=O)c1ccc(C(F)(F)F)cc1,normalized growth,[1],0.977
same,normalized growth,[2],1.01
same,normalized growth,[3],1.02
same,normalized growth,[4],1.03
same,normalized growth,[5],0.998
same,normalized growth,[6],1.03
same,normalized growth,[7],1.01
same,normalized growth,[8],1.03
same,normalized growth,[9],1.01
same,normalized growth,[10],1.02
same,normalized growth,[11],1.01
same,normalized growth,[12],1.02
same,normalized growth,[13],1.09
same,normalized growth,[14],1.02
same,normalized growth,[15],1.23 [resistant] (active)
same,normalized growth,[16],1.07
same,normalized growth,[17],1.01
same,normalized growth,[18],1.02
same,normalized growth,[19],1.04
same,normalized growth,"S. cerevisiae deletion strains, locus YNL128W, strain TEP1, stronger effect = lower value",1.03
same,normalized growth,[20],1.02
same,normalized growth,[21],1.03
same,normalized growth,[22],1
same,normalized growth,[23],0.992
same,normalized growth,[24],1.23
same,normalized growth,[25],0.952
same,normalized growth,[26],1.09
same,normalized growth,[27],0.969
CC(=O)CS(=O)(=O)c1ccc(Cl)cc1,normalized growth,[1],1.02
same,normalized growth,[2],1.01
same,normalized growth,[3],1.01
same,normalized growth,[4],1.01
same,normalized growth,"S. cerevisiae deletion strains, locus YDL134C, strain PPH21, stronger effect = lower value",1
same,normalized growth,[5],0.969
same,normalized growth,[6],1.02
same,normalized growth,[7],1
same,normalized growth,[8],1
same,normalized growth,[9],0.998
same,normalized growth,[10],0.995
same,normalized growth,[11],0.988
same,normalized growth,[12],0.995
same,normalized growth,[13],1.02
same,normalized growth,[14],1
same,normalized growth,[15],1.04
same,normalized growth,[16],1.03
same,normalized growth,[17],1.02
same,normalized growth,[18],1.01
same,normalized growth,[19],0.969
same,normalized growth,[20],0.995
same,normalized growth,[21],0.992
same,normalized growth,[22],1.01
same,normalized growth,[23],1
same,normalized growth,[24],1.01
same,normalized growth,[25],1
same,normalized growth,[26],1.02
same,normalized growth,[27],0.933
same,normalized growth,"S. cerevisiae strains, strain wild type, stronger effect = lower value",1
